# Assay results taken from the supplement of paper PMC10338343.
# ± gives the standard deviation.
# System: EfPiwi piRISC loaded with piRNA #1 (26 nt)
# Assay: pre-steady-state target cleavage rate (min^-1); auxiliary factor: 500 nM Ephydatia muelleri Gtsf1; guide: piRNA #1 5'p-UGAGGUAGUAGGUUGUAUAGUAUCCA; MIWI and MILI are mouse PIWI proteins and EfPiwi is from a freshwater sponge; tags in brackets are library labels; higher = faster piRNA-guided slicing of the target
# Outline: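 Cleave-'n-Seq reactions paired 0.1 nM transcribed, DNA-blocked target RNA library with 1 nM active affinity-purified piRISC holding one synthetic guide, plus or minus 500 nM GTSF1 partner protein, in HEPES–potassium acetate buffer at 33 °C for 0–8 or 0–960 min. After sequencing of uncleaved targets and normalisation to depth and weakly complementary targets, the pre-steady-state cleavage rate was taken from a burst-and-steady-state fit. Three trials were pooled, and k3 was capped at 0.0001 min^-1.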
row,Sequence,pre-steady-state target cleavage rate
1,GGAGACCAUACUAUACAACCUACAUGGAGA [g8:g23:cont:t1A],0.00382 ± 0.0038
2,GGAGACCUAACAAAACAACCUACUACCUCA,0.00903 ± 0.0046
3,GGAGACCUAACUAUACAAACCUACUACCUCA,0.00462 ± 0.0028
4,GGAGACCAUACUAUACGAACCUACUACCUCA,0.0108 ± 0.0042
5,GGAGACCAUACUAUACAACCACUACCUCA,0.00558 ± 0.0034
6,GGAGUGGAUACUAUACAACCAUGUACCUCA,0.00412 ± 0.0026
7,GGAGUGGAUACUAUACAACCUACUAGCACA,0.00246 ± 0.0018
8,GGAGAGGAUAGUAUACAACCUACUUCCUCA,0.00319 ± 0.0018
9,GGAGAGGAUACUAUACAACCUACUACCAUCA,0.00705 ± 0.0029
10,GGAGACCAUACUAUACAACCAACUACCUGA,0.00258 ± 0.0022
11,GGAGAGGAUACUAUACAACCUAUUACCUCA,0.153 ± 0.056
12,GGAGACGAUACUAUACAACCUACACCUCA,0.00474 ± 0.0027
13,GGAGACGAUACUAUACGACCUACUACCUCA,0.0807 ± 0.028
14,GGAGACCUAUGAUAUGUUGCAACUACCACA,< 0.0001
15,GGAGUGGAUACUAUACAACCUAGUACGUCA,0.00381 ± 0.0014
16,GGAGACCAUUCUAUACAACCUACUUCCUCA,0.00372 ± 0.0035
17,GGAGAGGAUACUAUUCAACCUACAACCUCA,0.00238 ± 0.0017
18,GGAGUGGAUUGAAUACAACCUACUACCUCA,0.00637 ± 0.0044
19,GGAGACCUUACUAUACAAACCUACUACCUCA,0.0103 ± 0.0047
20,GGAGACCUUACUAUACAACACUACUACCUCA,0.0118 ± 0.0053

row,Sequence,pre-steady-state target cleavage rate
1,GGAGUGGAUACUAUACAACCCUACUACCUCA,0.00375 ± 0.0023
2,GGAGACCUAACUAUACAACCUUCUACCUCA,0.00554 ± 0.0031
3,GGAGUGGAUACUUACAACCUACUACCUCA,0.0233 ± 0.011
4,GGAGAGGAUACUAUACACACCUACUACCUCA,0.00541 ± 0.0039
5,GGAGACGAUACUAUACAACCUAGUACCUGA,0.00389 ± 0.001
6,GGAGUGGAUACUAUCACAACCUACUACCUCA,0.0265 ± 0.011
7,GGAGUGGAUACUAUACAACCUACUCCUCA,0.00475 ± 0.0027
8,GGAGAGGAUACUAUACAACCUUGUACCUCA,0.00294 ± 0.0029
9,GGAGACCUAUGAUAUGUACCUACUAUCCUCA,< 0.0001
10,GGAGACCAUACUAUACAACCUAAUACCUCA,0.00857 ± 0.0039
11,GGAGUGGAUACUAUACAACCUACUUCGUCA,0.00391 ± 0.0021
12,GGAGAGGAUACUAUACAACCUACUUCGUCA,0.00697 ± 0.0031
13,GGAGACCAUACUAUACAACGUACUACCUCA,0.00482 ± 0.0015
14,GGAGACCUAUGAUAUCAACCAAGUACCUCA,< 0.0001
15,GGAGACCAAACUAUACAACCUUCUACCUCA,0.00406 ± 0.0026
16,GGAGAGCAUAGUAUACAACCUACUACCUCA,0.0077 ± 0.0045
17,GGAGUGGAUACAAUACAACCUAGUACCUCA,0.00305 ± 0.0021
18,GGAGACCAUACUAUACAACCAACUAGCUCA,0.0061 ± 0.0043
19,GGAGUGGAUACUAUACAACCUUCUUCCUCA,0.00355 ± 0.0026
20,GGAGAGGAUACUAUACAACCUUGAACCUCA,0.00408 ± 0.004
